Activity calls are given as the source filed them. The call rests on the fitted dose curve; in most records, active means well fitted curve in the direction sought with a large enough effect in the repeat runs; inconclusive means weak or mixed curves; inactive means flat fitted curve, though single readings scatter.
assay: qHTS assay to test for compound auto fluorescence at 460 nm (blue) in HepG2 cell free culture (AID 720685); conditions: Cell-free culture medium, blue autofluorescence 405/460 nm; series mostly up to 91.3 µM; fluorescence, % of fluorescent control: at the top concentration
Excerpt: U.S. Tox21 Program National Center for Advancing Translational Sciences [NCATS] NIH Chemical Genomics Center [NCGC] U.S. Environmental Protection Agency [EPA] National Institutes of Environmental Health Sciences [NIEHS] National Toxicology Program [NTP] U.S. Food and Drug Administration [FDA] Tox21 Assay Overview: Compound auto fluorescence often interferes with screening of the compound library against various biological targets and signaling pathways. Some of these compounds may have fluorophoric properties. Such properties may interfere with the assay outputs resulting in false positives and/or negatives. To decrease such complications and ensure the compound activities are relevant in terms of biological response, the Tox21 10K compound library was screened for auto fluorescence. From the fluorophores used as reporter signals in our screening assays, the auto fluorescence equivalencies of compounds against three fluorophores have been evaluated: Triamterene, Fluorescein and Rose Bengal sodium for blue, green and red fluorescence, respectively. The fluorescence intensities were measured using Excitation/Emission wavelengths at 405/460nm, 485/535nm and 540/590nm for blue, green and red labels, respectively. This assay includes the blue fluorescence data.
Tox21 Assay Protocol Summary: 5 uL of culture medium (MEM containing 10% FBS) per well was dispensed into black wall/clear bottom 1536-well plates using a Multidrop Combi Dispenser (ThermoFisher Scientific, Waltham, MA). After 23 nL compound or DMSO vehicle was transferred into assay plate by a pintool work station (Kalypsys, San Diego, CA), fluorescence intensities in the assay plates were measured by an Envision (PerkinElmer, Shelton, CT) plate reader using three labels for measuring blue, green and red fluorescence at […] 460, 535 and 590nm respectively.
On the % scale 0 is the no-effect control and ±100 the full control effect.

Row | SMILES | fluorescence, % of fluorescent control | outcome
1 | Clc1nc(Cl)nc(Nc2ccccc2Cl)n1 | 0.0534% (inactive) | 
2 | CCN[C@H](C)Cc1cccc(C(F)(F)F)c1 | -0.0041% (inactive) | 
3 | N=C(N)[Se] | 0.0109% (inactive) | 
4 | Oc1ccc(Cc2ccc(O)cc2)cc1 | 0.0068% (inactive) | 
5 | COC(=O)c1ccc(CBr)cc1 | 0.191% [at 95.7 µM] (inactive) | 
6 | O=C(O)c1c(Cl)ccc2cc(Cl)cnc12 | -0.107% (inactive) | 
7 | C(COCC1CO1)OCC1CO1 (stereo not given) | -0.0698% (inactive) | 
8 | CCOC(=O)COc1ccc(Cl)cc1Cl | -0.047% (inactive) | 
9 | CC(C)(C)NC[C@H](O)c1ccc(O)cc1Cl | 0.0912% [at 46 µM] (inactive) | 
10 | O=c1[nH]c2ccccc2o1 | 0.0418% (inactive) | 
11 | c1ccc2c(c1)CCNC2 | 0.0209% [at 95.7 µM] (inactive) | 
12 | CC(C)c1ccc(O)cc1 | -0.0124% (inactive) | 
13 | NC(=O)OCCCc1ccccc1 | -0.0012% [at 46 µM] (inactive) | 
14 | O=C(O)CBr | -0.212% (inactive) | 
15 | CCOC(=O)C(SP(=S)(OC)OC)c1ccccc1 (stereo not given) | -0.137% (inactive) | 
16 | CNC(=O)Oc1cc(C)c(N(C)C)c(C)c1 | -0.0987% (inactive) | 
17 | Brc1c(Br)c(Br)c(Br)c(Br)c1Br | 0.0001% [at 3.72 µM] (inactive) | 
18 | CNC(=O)O/N=C(/CSC)C(C)(C)C | -0.0164% (inactive) | 
19 | CCNP(=S)(OC)O/C(C)=C/C(=O)OC(C)C (stereo not given) | 0.584% (inactive) | 
20 | CC(C)(O)C(Cl)(Cl)Cl | 0.063% [at 46 µM] (inactive) | 

Row | SMILES | fluorescence, % of fluorescent control | outcome
21 | CCc1cc(OC)c(C[C@H](C)N)cc1OC | 0.0044% [at 95.7 µM] (inactive) | 
22 | C=CCc1cc(OC)c2c(c1)OCO2 | 0.0357% [at 95.7 µM] (inactive) | 
23 | COc1cccc(C=O)c1 | -0.0517% (inactive) | 
24 | CCC1(c2ccccc2)C(=O)N(COC)C(=O)N(COC)C1=O | 0.0404% [at 46 µM] (inactive) | 
25 | CC(=O)CN(CC(C)=O)N=O | 0.0698% (inactive) | 
26 | C=C1CC[C@@]2(O)[C@H]3Cc4ccc(O)c5c4[C@@]2(CCN3CC2CC2)[C@H]1O5 | 0.143% [at 46 µM] (inactive) | 
27 | CNC(=O)Oc1ccccc1C(C)C | -0.0478% (inactive) | 
28 | C#CCOC(=O)/C=C(C)/C=C/CC(C)CCCC(C)C (stereo not given) | 0.0164% (inactive) | 
29 | [O-][Br+2]([O-])O | -0.238% [at 46 µM] (inactive) | 
30 | C[C@H](N)C(=O)c1ccccc1 |  | inactive
31 | CC1N=C(N)OC1c1ccccc1 (stereo not given) | -0.0006% (inactive) | 
32 | COP(=O)(O)OC | -0.0297% [at 95.7 µM] (inactive) | 
33 | CCCC(C)C1(CC)C(=O)N=C(S)NC1=O (stereo not given) | 0.0627% [at 46 µM] (inactive) | 
34 | C/C=C/CC#N | 0.0416% [at 95.7 µM] (inactive) | 
35 | N[C@@H](Cc1ccc(Oc2cc(I)c(O)c(I)c2)c(I)c1)C(=O)O | -0.139% [at 46 µM] (inactive) | 
36 | CN(C)C(=O)Oc1cc(OC(=O)N(C)C)cc(C(O)CNC(C)(C)C)c1 (stereo not given) | 0.0484% [at 18.6 µM] (inactive) | 
37 | O=P(O)(O)c1ccccc1 | 0.0272% (inactive) | 
38 | COP(=O)(OC)O/C(C)=C/C(=O)N(C)C | 0.0064% (inactive) | 
39 | O=CCCl | 0.0657% (inactive) | 
40 | Cc1cccc2sc3nncn3c12 | 0.412% (inactive) | 

Source: PubChem BioAssay (Tox21)
